Experimental data published in ChEMBL document CHEMBL3988442, “University of Dundee, Small-Polar-MMV Screening Library” (2021).
For some of these results: Potency and affinity values are given separately.

Assays:
Set-up in all cases: scale not given: direction of the effect not stated beside the values
[1] = target: Protein translocase subunit SecA (Escherichia coli (strain K12)) (UniProt P10408); test: Assay to Identify E. coli SecA ATPase Inhibitors; assay type: functional; details: 30 µM
[2] = target: T1, Ubiquitin-activating enzyme e1, putative (Leishmania donovani (strain BPK282A1)) (UniProt E9BSI1); test: Leishmania donovani Ubiquitin Activating Enzyme (LdE1); assay type: functional; details: 30 µM
T1 sequence (whole entry): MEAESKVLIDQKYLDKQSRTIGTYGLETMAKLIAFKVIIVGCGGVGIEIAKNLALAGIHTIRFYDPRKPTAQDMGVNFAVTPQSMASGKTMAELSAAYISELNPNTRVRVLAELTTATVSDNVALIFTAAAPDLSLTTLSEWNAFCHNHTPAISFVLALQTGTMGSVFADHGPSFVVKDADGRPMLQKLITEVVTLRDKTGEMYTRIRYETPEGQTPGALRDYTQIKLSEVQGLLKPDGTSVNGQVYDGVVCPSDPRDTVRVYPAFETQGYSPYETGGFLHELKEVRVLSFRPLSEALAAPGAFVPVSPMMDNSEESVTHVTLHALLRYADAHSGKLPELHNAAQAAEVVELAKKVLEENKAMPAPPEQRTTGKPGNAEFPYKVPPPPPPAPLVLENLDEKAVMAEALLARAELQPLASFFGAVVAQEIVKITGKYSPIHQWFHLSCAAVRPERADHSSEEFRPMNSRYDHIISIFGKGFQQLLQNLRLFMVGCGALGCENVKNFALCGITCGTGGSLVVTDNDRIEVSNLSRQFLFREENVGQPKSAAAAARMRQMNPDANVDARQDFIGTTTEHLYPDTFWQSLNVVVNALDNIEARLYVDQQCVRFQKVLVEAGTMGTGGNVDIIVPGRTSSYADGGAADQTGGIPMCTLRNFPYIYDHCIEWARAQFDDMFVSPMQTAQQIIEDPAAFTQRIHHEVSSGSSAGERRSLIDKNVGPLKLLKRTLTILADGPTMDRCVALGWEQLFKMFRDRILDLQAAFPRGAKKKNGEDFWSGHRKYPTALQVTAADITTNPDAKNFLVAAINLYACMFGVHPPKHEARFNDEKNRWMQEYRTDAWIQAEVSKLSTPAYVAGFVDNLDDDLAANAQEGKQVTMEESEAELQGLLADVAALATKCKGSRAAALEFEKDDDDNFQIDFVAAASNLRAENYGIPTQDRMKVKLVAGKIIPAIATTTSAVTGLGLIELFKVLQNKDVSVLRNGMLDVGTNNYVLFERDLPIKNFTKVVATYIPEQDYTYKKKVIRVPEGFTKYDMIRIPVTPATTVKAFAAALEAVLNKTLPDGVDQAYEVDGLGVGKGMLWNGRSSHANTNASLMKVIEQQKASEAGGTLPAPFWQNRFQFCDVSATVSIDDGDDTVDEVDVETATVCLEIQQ

[3] = target: AMP-activated protein kinase, AMPK (Homo sapiens) (UniProt P54646+O43741+P54619+Q9UGJ0+Q9Y478+Q13131+Q9UGI9); test: AMP-dependent Kinase enzyme assay. An in vitro enzyme assay that detects ADP turnover that is directly proportional to AMPK activity. This uses naive AMPK that is activated during the assay with MK-8722; assay type: functional; details: 30 µM
[4] = target: Sialic acid-binding Ig-like lectin 9 (Homo sapiens) (UniProt Q9Y336); test: Hs-Siglec9 ALPHAscreen SOP 20170721; details: 10 µM
Sialic acid-binding Ig-like lectin 9 (Homo sapiens), sequence (Q9Y336 whole entry): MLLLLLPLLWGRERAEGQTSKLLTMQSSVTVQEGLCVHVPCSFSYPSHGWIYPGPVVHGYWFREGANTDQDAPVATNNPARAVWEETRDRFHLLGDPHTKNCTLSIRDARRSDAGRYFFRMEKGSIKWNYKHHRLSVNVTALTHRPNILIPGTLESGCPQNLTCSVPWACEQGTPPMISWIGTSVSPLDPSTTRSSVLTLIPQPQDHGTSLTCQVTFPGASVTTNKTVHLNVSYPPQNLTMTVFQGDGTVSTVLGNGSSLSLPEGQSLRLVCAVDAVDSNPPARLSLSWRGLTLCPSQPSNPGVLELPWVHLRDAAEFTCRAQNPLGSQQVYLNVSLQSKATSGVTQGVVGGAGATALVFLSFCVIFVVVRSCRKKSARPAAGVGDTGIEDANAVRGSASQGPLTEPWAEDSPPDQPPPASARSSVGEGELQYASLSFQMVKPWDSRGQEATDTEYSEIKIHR

[5] = test system: Trypanosoma cruzi; test: Trypanosoma cruzi phosphomannomutase and mannose-1-phosphate guanylyltransferase assay; assay type: functional; details: 10 µM
[6] = target: T2, Arginase-2, mitochondrial (Homo sapiens) (UniProt P78540); test: in vitro enzyme assay to detect the production of urea directly proportional to the activity of Arginase II; assay type: functional; details: 33.3 µM; note: in the data most compounds retested in dose-response had high values
T2 sequence (whole entry): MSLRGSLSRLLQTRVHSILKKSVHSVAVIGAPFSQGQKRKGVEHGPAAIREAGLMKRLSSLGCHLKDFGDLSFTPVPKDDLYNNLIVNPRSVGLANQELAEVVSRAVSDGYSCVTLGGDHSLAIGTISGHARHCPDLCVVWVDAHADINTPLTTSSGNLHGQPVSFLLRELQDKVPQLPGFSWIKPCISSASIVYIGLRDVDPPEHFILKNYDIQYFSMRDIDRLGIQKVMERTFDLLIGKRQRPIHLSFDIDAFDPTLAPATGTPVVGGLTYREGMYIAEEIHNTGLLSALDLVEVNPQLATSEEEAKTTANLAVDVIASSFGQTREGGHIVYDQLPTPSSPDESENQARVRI

[7] = target: T3, Proteasome subunit beta (Trypanosoma cruzi) (UniProt O96673); test: Trypanosoma cruzi proteasome chymotrypsin-like activity (TcProtChymo) assay.; note: in the data most compounds retested in dose-response had high values; assay type: functional; details: 9.37 µM
T3 sequence (whole entry): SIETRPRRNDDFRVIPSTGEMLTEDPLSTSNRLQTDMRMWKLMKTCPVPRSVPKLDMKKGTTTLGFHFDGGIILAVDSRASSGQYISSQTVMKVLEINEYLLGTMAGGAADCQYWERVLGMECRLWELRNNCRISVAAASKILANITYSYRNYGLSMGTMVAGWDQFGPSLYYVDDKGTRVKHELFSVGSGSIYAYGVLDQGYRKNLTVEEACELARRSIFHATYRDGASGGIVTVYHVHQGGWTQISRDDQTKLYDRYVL

[8] = species: Homo sapiens; test: To identify inhibition of the IFN signalling (Jak-Stat) pathway via expression of an eGFP reporter gene under the control of an IFN-stimulated response element (ISRE) containing MxA promoter.; assay type: functional; details: 30 µM
[9] = target: T4, Tyrosyl-tRNA synthetase, putative (Trypanosoma cruzi (strain CL Brener)) (UniProt Q4DSP6); test: Trypanosoma cruzi tyrosyl tRNA synthetase (TcYRS) _High Tyrosine SOP; assay type: functional; details: 30 µM; note: in the data most compounds retested in dose-response had high values
T4 sequence (whole entry): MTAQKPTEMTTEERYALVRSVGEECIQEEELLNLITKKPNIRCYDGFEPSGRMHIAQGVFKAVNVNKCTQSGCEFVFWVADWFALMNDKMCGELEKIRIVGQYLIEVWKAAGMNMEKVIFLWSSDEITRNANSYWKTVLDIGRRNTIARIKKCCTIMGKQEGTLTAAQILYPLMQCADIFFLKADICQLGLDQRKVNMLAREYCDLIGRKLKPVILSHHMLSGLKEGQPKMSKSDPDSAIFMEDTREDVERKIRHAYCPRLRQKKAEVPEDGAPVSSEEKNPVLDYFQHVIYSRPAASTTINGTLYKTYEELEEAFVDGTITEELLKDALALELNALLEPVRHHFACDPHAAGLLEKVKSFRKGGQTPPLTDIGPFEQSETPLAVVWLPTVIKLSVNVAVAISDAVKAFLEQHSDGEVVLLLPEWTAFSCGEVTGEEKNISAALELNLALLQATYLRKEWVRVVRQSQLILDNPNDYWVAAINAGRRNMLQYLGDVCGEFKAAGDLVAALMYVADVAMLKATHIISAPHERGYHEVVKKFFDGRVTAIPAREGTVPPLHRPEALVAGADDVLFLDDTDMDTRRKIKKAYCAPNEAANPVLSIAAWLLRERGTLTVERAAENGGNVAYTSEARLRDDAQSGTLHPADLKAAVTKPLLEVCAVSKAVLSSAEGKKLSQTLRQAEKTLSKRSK

[10] = target: T4, Tyrosyl-tRNA synthetase, putative (Trypanosoma cruzi (strain CL Brener)); test: Trypanosoma cruzi tyrosyl tRNA synthetase (TcYRS) SOP; assay type: functional; details: 30 µM
[11] = target: Chromo domain-containing protein 1 (Saccharomyces cerevisiae (strain ATCC 204508 / S288c) (Baker's yeast)) (UniProt P32657); test: ScCHD-1 Enzyme Inhibition Assay; assay type: functional; details: 30 µM; note: in the data most compounds retested in dose-response had high values
Chromo domain-containing protein 1 (Saccharomyces cerevisiae (strain ATCC 204508 / S288c) (Baker's yeast)), sequence (P32657 whole entry, the tested form may be a part): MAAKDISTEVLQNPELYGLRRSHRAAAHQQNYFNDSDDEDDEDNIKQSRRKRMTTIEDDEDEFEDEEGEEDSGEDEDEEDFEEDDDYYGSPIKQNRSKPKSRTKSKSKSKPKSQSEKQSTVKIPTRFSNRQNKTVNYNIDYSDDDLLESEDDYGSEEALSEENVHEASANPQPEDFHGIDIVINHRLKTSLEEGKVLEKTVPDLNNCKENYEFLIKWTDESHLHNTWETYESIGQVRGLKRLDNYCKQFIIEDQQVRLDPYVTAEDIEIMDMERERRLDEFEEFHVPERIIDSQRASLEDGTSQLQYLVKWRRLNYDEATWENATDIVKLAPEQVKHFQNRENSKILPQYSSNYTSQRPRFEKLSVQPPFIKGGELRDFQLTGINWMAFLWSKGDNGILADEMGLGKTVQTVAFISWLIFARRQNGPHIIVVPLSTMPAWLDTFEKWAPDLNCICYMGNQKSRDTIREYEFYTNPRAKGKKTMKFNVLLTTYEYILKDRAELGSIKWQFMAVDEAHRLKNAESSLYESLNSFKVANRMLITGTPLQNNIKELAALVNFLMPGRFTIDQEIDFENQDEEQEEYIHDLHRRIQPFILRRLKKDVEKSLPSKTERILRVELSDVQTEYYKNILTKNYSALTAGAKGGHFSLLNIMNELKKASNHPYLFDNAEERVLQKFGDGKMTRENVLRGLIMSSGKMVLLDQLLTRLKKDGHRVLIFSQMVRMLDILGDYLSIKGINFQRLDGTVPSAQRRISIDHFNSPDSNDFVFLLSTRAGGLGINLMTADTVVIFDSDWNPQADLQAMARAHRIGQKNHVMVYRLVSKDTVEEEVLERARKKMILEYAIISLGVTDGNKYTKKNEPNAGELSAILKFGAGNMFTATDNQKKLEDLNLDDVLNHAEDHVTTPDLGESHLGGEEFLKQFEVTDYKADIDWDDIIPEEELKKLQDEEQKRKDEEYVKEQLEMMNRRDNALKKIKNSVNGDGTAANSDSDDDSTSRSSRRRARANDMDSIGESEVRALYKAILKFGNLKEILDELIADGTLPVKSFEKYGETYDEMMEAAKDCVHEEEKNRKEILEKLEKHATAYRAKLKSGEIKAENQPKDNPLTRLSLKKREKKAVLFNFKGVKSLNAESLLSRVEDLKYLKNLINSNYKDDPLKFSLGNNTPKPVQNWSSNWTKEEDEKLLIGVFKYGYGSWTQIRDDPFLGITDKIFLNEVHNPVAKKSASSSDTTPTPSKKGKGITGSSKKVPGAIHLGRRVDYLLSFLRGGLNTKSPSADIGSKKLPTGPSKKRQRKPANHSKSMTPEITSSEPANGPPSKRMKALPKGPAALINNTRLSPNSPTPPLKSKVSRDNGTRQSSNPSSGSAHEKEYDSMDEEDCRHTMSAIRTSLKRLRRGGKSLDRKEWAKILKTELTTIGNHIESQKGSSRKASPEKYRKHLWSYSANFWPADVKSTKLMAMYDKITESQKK

Protein translocase subunit SecA (Escherichia coli (strain K12)), sequence (P10408 whole entry): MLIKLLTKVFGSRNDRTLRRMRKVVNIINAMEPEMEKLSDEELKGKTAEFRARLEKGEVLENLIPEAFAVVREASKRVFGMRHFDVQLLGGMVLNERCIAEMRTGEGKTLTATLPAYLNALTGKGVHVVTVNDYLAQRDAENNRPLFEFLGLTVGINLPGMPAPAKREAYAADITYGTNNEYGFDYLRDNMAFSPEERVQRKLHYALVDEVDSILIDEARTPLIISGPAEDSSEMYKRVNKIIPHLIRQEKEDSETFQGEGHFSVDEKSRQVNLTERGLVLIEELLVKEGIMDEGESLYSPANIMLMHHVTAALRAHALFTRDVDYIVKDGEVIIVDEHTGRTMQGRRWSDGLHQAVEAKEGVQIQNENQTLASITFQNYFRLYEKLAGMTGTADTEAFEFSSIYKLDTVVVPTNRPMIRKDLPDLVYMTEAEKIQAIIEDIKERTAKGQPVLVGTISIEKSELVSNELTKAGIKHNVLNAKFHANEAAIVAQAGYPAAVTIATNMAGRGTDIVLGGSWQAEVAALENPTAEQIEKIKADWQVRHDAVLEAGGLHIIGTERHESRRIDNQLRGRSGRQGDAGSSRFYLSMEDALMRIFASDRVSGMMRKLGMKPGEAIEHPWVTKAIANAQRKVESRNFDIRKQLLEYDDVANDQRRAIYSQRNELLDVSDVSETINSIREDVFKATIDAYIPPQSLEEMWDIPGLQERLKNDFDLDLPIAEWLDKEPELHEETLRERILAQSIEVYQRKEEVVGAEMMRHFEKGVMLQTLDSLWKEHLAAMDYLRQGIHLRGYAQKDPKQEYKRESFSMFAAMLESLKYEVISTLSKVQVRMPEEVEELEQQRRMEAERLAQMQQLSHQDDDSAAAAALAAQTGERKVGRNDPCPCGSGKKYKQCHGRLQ

Row | SMILES | Percent Effect [1] | Percent Effect [2] | Percent Effect [3] | Percent Effect [4] | Percent Effect [5] | Percent Effect [6] | Percent Effect [7] | Percent Effect [8] | Percent Effect [9] | Percent Effect [10] | Percent Effect [11]
1 | CCCS(=O)(=O)N1CCO[C@H]2[C@H](OCc3ccccn3)CC[C@@H]21 | -9.04% | 8.11% | -5.79% | -1.28% | -0.977% | 5% | 10.1% | 5.42% | 10.9% | 15.8% | -2.32%
2 | Cc1cc(C)c2nc(CN3CCOC(CCO)C3)cc(O)c2c1 (stereo not drawn) | -2.9% | 2.7% | -1.47% | 5.2% | 0.965% | -2.38% | 10.3% | -6.99% | 4.76% | 14.6% | -1.34%
3 | COc1ccc(OC)c(NC(=O)N2CCCC2c2ccco2)c1 (stereo not drawn) | -1.78% | 5.2% | 7.39% | -2.94% | -0.888% | 1.94% | 7.83% | 13.8% | -1.06% | 3.85% | -8.44%
4 | O=C(c1ccc[nH]1)N1CCCC2(CCN(c3ccsc3)C2=O)C1 (stereo not drawn) | -0.928% | -2.6% | 11.3% | 3.88% | -3.06% | -5.81% | 1.57% | 4.99% | -3.17% | -3.85% | -1.57%
5 | CCn1cnnc1CNC(=O)c1cc(Cl)ccc1OC | -2.18% | 8.86% | 8.8% | -1.08% | -2.56% | 3.66% | 11.2% | 7.84% | 9.38% | 15.2% | -11.8%
6 | Cn1ccnc1CN1CCN(CC(=O)NCC(F)(F)F)CC1 | -2.81% | 5.41% | -5.23% | 3.2% | -0.66% | -4.01% | 0% | 11.1% | 0.493% | 6.17% | -3%
7 | Cc1nc(C)n(CC2CCCN(CCCOc3ccccc3)C2)n1 (stereo not drawn) | -3.18% | 1.27% | 8.34% | 3.65% | -0.718% | 1.07% | -1.37% | -1.23% | 3.12% | 12.7% | -5.2%
8 | NC(=O)C1CCN(c2nc3nccc(-c4ccccc4)c3c(=O)[nH]2)CC1 | -4.01% | 2.74% | -6.46% | 3.02% | 6.75% | -7.19% | 14.8% | 5.49% | 1.04% | 6.17% | -5.09%
